Source: PubChem BioAssay (NCI)
Several values for one entry are separate records, joined by “and”; a condition that tells them apart may be missing. Equal values may be shown once. About 79,000 compounds went through this panel and 15% of them were active in at least one assay; those are over-represented in the sample as a whole. Activity calls are given as the source filed them. No stated cut-off is given here; in the data, active means growth inhibition above about 70%; inactive means the rest.

Columns and labels:
[1] = NCI Yeast Anticancer Drug Screen. Data for the rad50 strain (AID 155);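 further: 0% = growth of vehicle-only cultures of the same strain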; details: S. cerevisiae rad50 strain growth inhibition, stronger effect = higher value
How it was run: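 Vehicle-treated cultures provide the reference for the growth inhibition reported for compound-exposed, repair-deficient yeast.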

[2] = NCI Yeast Anticancer Drug Screen. Data for the mec2-1 strain (AID 157); details: S. cerevisiae mec2-1 strain, stronger effect = higher value
How it was run: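 Vehicle-treated cultures served as reference for growth inhibition of compound-exposed mec2-1 yeast.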

[3] = NCI Yeast Anticancer Drug Screen. Data for the sgs1 mgt1 strain (AID 161);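 further: 0% = growth of cultures given vehicle only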; details: S. cerevisiae sgs1 mgt1 strain, stronger effect = higher value
How it was run: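 Read-out: growth inhibition vs vehicle controls. Cells: mutant yeast strain deficient in DNA damage repair.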

[4] = NCI Yeast Anticancer Drug Screen. Data for the cln2 rad14 strain (AID 165);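 further: 0% = growth equal to vehicle treated cultures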; details: S. cerevisiae cln2 rad14 strain, stronger effect = higher value
How it was run: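 Each compound was tested on cln2 rad14 yeast. Inhibition of growth was calculated against vehicle-exposed controls.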

[5] = NCI Yeast Anticancer Drug Screen. Data for the bub3 strain (AID 167); details: S. cerevisiae bub3 mutant strain, stronger effect = higher value
How it was run: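 Mutant yeast screening strain plus compound; vehicle-treated cultures serve as the 0% inhibition reference.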

[6] = NCI Yeast Anticancer Drug Screen. Data for the mlh1 rad18 strain (AID 175); details: S. cerevisiae mlh1 rad18 strain growth inhibition, stronger effect = higher value
How it was run: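 Vehicle-treated cultures served as the reference for growth inhibition in a yeast strain carrying DNA damage repair alterations exposed to each compound.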

[7] = at 5.0 µM (retest, dose inferred, filed as 0.5)
[8] = at 50.0 µM (retest, dose inferred, filed as 5.0)

Measured: growth inhibition

CN=c1sc2nc(C#N)c(C#N)nc2n1C
inactive: [1]; [7] -15% | [1]; [8] 44% | [2]; [7] -8% | [2]; [8] 61% | [2]; at 50.0 µM 40.1% | [3]; [7] -23% | [3]; [8] 35% | [4]; [7] 2% | [4]; [8] 23% | [4]; at 50.0 µM 63.1% | [5]; [7] -22% | [5]; [8] 69% | [6]; [7] -8% | [6]; [8] 58%
active: [1]; at 50.0 µM 85.3% | [3]; at 50.0 µM 75.3% | [5]; at 50.0 µM 89.8% | [6]; at 50.0 µM 81.5%

CC1C[C@]2(C)C(=O)Nc3ccccc3[C@@H]2Nc2ccccc21 (some centres not stated)
inactive: [1]; [7] 6% | [1]; [8] 36% | [2]; [7] 10% | [2]; [8] 30% | [3]; [7] 22% | [3]; [8] 14% | [4]; [7] -6% | [4]; [8] 57% | [5]; [7] 20% | [6]; [7] 16% | [6]; [8] 43%
active: [1]; at 50.0 µM 91.1% | [2]; at 50.0 µM 93.8% | [3]; at 50.0 µM 93.2% | [4]; at 50.0 µM 89.5% | [5]; [8] 73% | [5]; at 50.0 µM 91.5% | [6]; at 50.0 µM 89.2%

CC(NC(=O)C(N)Cc1ccccc1)C(=O)NC1C(CO)OC(n2cnc3c(N)ncnc32)C1O (configuration not stated)
active: [2]; at 50.0 µM 76.9% | [4]; at 50.0 µM 97.7% | [5]; at 50.0 µM 96.5%
inactive: [1]; [7] 0% | [1]; [8] -1% | [1]; at 50.0 µM 32.2% | [2]; [7] 2% | [2]; [8] 17% | [3]; [7] -5% | [3]; [8] -20% | [3]; at 50.0 µM 3.5% | [4]; [7] 0% | [4]; [8] -6% | [5]; [7] -3% | [5]; [8] -4% | [6]; [7] 12% | [6]; [8] 32% | [6]; at 50.0 µM 69.5%

COc1ccc2[nH]c3c(C)c4ccncc4c(C)c3c2c1
active: [1]; [7] 95% | [1]; [8] 99% | [1]; at 50.0 µM 92.6% and 99% | [2]; [8] 99% | [2]; at 50.0 µM 93.7% and 99.5% | [3]; [8] 99% | [3]; at 50.0 µM 93.2% and 99.4% | [4]; [8] 99% | [4]; at 50.0 µM 91.8% and 99% | [5]; [8] 99% | [5]; at 50.0 µM 92.7% and 99.3% | [6]; [8] 99% | [6]; at 50.0 µM 92.8% and 99.4%
inactive: [2]; [7] 40% | [3]; [7] 39% | [4]; [7] 21% | [5]; [7] 30% | [6]; [7] 55%
